Experimental data taken from the supplement of paper PMC11732987, “Enantioselective OTUD7B fragment discovery through chemoproteomics screening and high-throughput optimisation” (Communications Chemistry, 2025).

Legend:
Assay in all cases: log2 ratio of Biotin-Ahx-Ub-VS probe labelling (fragment/DMSO); higher = less target engagement (more negative = stronger competition), active = hit call of the paper (q ≤ 0.05, log2 ratio ≤ -1)
Details in all cases: compound concentration: 200 uM; treatment time: 3 h
USP19 = molecular target: T1, USP19 (UniProt O94966)
T1 sequence (whole entry): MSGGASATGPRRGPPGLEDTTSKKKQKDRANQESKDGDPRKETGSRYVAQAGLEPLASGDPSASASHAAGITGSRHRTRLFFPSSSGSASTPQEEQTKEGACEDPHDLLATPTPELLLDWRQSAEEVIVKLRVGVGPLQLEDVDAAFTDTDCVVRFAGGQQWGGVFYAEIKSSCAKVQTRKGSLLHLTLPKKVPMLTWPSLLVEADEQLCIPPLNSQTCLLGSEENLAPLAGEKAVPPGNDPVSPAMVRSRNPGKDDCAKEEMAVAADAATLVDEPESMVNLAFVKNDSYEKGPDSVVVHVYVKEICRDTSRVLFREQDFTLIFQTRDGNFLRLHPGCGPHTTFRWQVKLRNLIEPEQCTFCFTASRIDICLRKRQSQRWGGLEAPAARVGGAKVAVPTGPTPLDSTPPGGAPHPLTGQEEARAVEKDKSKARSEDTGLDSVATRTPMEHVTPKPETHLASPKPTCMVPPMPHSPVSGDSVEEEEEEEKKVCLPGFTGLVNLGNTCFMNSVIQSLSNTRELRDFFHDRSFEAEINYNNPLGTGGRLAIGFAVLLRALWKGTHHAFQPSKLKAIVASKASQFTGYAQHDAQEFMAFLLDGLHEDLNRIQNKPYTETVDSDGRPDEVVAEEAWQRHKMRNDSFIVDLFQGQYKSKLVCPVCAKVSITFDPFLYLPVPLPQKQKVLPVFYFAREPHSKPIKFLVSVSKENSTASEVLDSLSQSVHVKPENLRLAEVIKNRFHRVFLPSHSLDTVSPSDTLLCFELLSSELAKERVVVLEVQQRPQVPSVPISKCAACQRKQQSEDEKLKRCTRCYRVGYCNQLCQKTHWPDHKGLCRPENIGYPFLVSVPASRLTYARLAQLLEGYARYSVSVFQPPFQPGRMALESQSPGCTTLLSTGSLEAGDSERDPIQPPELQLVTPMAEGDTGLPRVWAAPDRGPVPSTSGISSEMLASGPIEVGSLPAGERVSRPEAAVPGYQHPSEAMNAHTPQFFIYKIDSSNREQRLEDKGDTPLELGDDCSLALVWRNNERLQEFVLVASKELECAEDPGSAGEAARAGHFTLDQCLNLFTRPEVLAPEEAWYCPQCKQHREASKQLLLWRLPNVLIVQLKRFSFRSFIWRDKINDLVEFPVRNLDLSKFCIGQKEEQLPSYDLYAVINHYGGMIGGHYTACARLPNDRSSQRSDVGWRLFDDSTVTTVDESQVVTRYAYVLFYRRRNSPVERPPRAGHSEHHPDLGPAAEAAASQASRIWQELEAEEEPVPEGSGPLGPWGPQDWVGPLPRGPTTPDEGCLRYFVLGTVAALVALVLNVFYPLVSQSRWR
Summary of the method: (§1)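 Values give the average log2 ratio of fragment to vehicle, assessed by unpaired t-test on global-median-normalised Spectronaut label-free quantities. Proteins needed ≥2 unique peptides. HEK293T lysate (495 µg per sample) was treated in triplicate with fragment at 200 µM or vehicle for 3 h and then with Biotin-Ahx-Ub-VS at 0.5 µM final for 1 h. Labelled DUBs were NeutrAvidin-enriched, digested and run by diaPASEF LC-MS/MS.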

USP22 = molecular target: T2, USP22 (UniProt Q9UPT9)
T2 sequence (whole entry): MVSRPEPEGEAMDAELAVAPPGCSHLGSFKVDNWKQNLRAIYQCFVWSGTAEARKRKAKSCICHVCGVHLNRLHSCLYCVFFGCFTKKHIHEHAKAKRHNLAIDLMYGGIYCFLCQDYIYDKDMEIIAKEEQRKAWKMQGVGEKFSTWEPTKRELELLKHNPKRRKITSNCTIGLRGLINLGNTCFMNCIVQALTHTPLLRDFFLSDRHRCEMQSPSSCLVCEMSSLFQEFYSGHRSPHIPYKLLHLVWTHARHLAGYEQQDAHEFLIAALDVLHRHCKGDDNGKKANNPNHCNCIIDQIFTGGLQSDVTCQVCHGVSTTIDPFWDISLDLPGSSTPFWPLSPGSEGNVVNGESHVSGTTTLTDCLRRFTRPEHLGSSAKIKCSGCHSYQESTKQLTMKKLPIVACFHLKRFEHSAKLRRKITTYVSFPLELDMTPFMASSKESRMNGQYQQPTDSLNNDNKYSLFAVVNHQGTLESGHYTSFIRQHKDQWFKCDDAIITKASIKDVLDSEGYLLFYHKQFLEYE
Summary of the method: as §1

USP24 = USP24 (UniProt Q9UPU5)
Summary of the method: as §1

USP25 = molecular target: T3, USP25 (UniProt Q9UHP3)
T3 sequence (whole entry): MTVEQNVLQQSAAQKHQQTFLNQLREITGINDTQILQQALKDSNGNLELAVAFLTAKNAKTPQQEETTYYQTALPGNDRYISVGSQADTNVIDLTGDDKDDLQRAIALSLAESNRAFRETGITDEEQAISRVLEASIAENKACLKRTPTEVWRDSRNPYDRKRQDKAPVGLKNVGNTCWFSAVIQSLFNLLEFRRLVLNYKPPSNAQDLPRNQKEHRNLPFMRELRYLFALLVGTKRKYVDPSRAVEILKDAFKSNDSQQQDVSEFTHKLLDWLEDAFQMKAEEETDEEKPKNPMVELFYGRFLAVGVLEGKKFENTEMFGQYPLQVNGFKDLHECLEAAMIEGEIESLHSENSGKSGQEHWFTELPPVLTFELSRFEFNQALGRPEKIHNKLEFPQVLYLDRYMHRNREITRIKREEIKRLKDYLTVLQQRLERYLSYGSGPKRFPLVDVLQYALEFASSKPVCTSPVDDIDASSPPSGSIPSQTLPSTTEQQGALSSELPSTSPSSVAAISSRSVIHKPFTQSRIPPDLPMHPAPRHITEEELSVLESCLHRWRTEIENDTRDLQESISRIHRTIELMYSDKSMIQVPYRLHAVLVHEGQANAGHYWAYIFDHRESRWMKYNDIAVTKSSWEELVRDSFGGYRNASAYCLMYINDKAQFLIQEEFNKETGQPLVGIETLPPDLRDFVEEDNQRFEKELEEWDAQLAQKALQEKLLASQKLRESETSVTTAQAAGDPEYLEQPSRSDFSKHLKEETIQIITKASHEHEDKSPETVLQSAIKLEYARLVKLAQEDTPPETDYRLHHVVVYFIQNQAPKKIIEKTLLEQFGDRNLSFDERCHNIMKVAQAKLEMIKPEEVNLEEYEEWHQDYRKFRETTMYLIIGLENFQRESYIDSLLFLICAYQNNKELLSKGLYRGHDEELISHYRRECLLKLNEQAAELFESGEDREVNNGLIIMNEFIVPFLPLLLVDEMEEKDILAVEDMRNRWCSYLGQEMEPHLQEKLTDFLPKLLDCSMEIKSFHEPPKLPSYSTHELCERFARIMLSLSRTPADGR
Summary of the method: as §1

USP28 = molecular target: T4, USP28 (UniProt Q96RU2)
T4 sequence (whole entry): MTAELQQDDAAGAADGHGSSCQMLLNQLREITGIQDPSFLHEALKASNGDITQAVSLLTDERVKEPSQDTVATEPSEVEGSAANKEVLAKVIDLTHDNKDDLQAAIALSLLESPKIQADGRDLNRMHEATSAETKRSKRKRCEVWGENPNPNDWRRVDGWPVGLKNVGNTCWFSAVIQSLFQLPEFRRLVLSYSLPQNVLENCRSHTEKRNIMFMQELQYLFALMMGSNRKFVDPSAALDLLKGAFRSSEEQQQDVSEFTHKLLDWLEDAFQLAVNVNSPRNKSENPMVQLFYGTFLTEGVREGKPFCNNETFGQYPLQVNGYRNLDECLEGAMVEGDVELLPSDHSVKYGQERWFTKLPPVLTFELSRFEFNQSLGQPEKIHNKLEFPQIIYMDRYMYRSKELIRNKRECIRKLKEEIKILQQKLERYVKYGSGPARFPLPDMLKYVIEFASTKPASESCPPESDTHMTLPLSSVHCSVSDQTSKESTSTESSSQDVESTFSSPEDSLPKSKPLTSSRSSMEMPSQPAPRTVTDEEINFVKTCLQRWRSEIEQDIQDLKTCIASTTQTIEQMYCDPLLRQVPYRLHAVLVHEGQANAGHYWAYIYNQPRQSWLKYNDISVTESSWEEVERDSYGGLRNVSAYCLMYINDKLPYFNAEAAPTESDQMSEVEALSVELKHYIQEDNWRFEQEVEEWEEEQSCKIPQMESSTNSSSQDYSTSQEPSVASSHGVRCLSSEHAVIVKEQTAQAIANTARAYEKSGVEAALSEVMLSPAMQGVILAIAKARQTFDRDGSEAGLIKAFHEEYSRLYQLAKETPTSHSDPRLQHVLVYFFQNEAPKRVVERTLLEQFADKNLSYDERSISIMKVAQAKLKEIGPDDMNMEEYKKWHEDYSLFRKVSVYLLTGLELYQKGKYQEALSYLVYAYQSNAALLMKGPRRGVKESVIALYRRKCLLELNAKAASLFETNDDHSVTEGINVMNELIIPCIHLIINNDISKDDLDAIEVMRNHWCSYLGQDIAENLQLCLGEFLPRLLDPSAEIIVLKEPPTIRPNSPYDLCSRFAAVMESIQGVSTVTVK
Summary of the method: as §1

Measured: log2 ratio of Biotin-Ahx-Ub-VS probe labelling

USP24, sequence (Q9UPU5 whole entry): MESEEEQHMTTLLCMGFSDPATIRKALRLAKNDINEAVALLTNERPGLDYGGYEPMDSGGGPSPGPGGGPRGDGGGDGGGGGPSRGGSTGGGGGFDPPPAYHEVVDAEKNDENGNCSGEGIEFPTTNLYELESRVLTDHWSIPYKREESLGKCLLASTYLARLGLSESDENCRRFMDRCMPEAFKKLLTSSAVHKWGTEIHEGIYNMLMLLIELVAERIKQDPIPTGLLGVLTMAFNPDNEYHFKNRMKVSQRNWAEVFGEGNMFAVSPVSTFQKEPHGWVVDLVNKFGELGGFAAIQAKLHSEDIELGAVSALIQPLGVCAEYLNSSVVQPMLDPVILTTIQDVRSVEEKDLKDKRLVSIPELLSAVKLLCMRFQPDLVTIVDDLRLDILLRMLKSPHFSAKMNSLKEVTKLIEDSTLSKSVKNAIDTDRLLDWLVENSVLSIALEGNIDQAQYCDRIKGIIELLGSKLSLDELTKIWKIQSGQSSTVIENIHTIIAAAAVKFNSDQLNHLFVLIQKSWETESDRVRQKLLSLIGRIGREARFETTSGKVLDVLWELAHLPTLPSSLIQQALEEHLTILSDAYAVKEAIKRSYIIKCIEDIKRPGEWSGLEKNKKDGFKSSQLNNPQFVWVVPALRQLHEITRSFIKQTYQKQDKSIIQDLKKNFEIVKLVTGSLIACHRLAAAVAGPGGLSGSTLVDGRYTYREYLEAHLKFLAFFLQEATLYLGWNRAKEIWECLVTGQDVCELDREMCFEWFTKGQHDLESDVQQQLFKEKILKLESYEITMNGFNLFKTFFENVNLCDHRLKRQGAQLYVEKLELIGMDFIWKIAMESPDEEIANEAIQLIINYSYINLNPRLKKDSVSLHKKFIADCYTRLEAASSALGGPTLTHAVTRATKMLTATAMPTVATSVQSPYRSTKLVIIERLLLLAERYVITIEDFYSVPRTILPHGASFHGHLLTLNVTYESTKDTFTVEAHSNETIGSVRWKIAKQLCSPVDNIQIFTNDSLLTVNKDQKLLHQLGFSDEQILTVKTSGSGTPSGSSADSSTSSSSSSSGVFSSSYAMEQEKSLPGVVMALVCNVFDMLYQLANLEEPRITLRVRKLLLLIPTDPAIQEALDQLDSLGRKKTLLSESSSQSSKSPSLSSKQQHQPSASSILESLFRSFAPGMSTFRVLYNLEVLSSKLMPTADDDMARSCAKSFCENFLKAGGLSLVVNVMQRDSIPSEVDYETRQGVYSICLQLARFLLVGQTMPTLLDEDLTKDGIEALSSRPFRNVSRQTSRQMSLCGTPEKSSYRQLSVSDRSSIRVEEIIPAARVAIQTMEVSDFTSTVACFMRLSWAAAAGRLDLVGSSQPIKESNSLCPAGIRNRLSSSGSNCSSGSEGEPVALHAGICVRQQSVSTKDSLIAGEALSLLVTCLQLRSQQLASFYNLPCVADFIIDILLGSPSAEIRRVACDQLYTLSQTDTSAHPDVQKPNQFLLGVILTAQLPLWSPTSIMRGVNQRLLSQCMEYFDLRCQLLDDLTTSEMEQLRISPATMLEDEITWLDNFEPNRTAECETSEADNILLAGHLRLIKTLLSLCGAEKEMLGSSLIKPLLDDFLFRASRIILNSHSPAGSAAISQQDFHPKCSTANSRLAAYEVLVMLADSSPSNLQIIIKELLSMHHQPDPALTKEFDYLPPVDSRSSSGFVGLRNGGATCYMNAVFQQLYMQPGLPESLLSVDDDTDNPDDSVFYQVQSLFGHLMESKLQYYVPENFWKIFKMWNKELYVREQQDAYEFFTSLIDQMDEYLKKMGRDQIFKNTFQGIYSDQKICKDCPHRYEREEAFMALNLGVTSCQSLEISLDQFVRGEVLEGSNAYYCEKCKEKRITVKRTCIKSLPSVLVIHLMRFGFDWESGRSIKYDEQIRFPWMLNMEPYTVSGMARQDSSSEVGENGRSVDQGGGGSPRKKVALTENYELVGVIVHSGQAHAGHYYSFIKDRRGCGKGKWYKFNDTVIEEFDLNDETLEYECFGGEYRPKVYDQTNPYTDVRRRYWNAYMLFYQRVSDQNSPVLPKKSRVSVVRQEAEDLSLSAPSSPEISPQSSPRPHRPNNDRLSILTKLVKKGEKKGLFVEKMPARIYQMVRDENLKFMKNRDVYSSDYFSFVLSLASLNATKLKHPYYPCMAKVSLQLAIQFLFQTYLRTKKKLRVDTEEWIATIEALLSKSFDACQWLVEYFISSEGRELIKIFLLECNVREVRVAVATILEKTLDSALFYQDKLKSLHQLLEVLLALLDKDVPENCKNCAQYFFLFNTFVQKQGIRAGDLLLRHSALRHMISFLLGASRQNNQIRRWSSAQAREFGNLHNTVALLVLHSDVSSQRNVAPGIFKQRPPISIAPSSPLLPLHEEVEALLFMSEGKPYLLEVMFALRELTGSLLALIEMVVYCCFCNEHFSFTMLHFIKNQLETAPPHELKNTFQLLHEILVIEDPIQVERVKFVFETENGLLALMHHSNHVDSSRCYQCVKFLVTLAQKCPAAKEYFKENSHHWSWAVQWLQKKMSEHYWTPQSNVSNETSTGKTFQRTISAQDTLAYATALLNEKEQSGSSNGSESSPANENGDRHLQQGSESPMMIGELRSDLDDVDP

Cc1ccc(C(=O)NCCNC(=O)CCl)cc1
inactive: USP19 -0.26 | USP22 -0.00216 | USP24 -0.352 | USP25 -0.498 | USP28 -0.493
